This is a sample that favours compounds with a hit; in the whole collection about 17% have one here.
TGFb inhibitor: TGF-b pathway inhibition; HepG2 CAGA-GFP TGF-b/SMAD3 reporter, GFP fluorescence, 18 h; TGF-beta stimulated, 500 pg/mL final; 410,000 compounds, 1.2% hits; Potency, µM (top dose mostly 46.1 µM), usual class: inhibitors; note: nearly all actives have a fitted effect of over 65% in size
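HEPG2 CAGA-GFP, 1000 cells/well; 2 h settle, 37 C; cpd via pin tool; TGF-b 500 pg/mL final; 18 h, 37 C; GFP imaging ex488/em500-530; %Activity normalised to -TGF-b and +DMSO controls; CRC fit, curve class.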
ATXN viability: viability counter-screen for ATXN expression inhibitors; S2 cells (HEK-293 line with an ATXN2-luciferase reporter) viability, CellTiter-Fluor protease fluorescence, 24 h; Potency, µM (series often up to 56.7 µM), hits mostly cytotoxic; 400,000 compounds, 0.49% hits; note: nearly all actives have a fitted effect of over 40% in size
DT40 TDP1 CPT: DT40-hTDP1 cell growth loss with CPT | 420,000 compounds, 12% hits | Potency, µM (titrated, usually from 46.2 µM), hits mostly inhibitors | AID 686979 | chicken DT40 Tdp1-/-;hTDP1 cells + 20 nM CPT, ATP luminescence, 48 h; note: nearly all actives have a fitted effect of over 55% in size
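Cell growth measured by CellTiter-Glo luminescence after a minimum 48 h, 37 C compound exposure with 20 nM CPT in Tdp1-knockout DT40 cells stably expressing hTDP1, seeded 400/well; qHTS titration format.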
DT40 TDP1 no CPT: qHTS for Inhibitors of human tyrosyl-DNA phosphodiesterase 1 (TDP1): qHTS in cells in absence of CPT | 420,000 compounds, 15% hits | DT40 Tdp1-/- hTDP1 cells, no CPT, ATP luminescence, 48 h | Potency, µM (titrated, usually from 46.2 µM), most hits filed as inhibitors; note: nearly all actives have a fitted effect of over 55% in size
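Growth kinetics read by CellTiter-Glo luminescence after ≥48 hr at 37 °C. Cells: DT40 Tdp1-/- stably carrying human TDP1, 400 per well, compound exposure in the absence of CPT (DMSO vehicle).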
ATXN2 expr inh: ATXN2 expression inhibition; AID 1745845; Potency, µM (doses to about 57 µM), most hits filed as inhibitors; HEK-293 ATXN2-luciferase reporter, luminescence, 24 h; 360,000 compounds, 0.72% hits; note: nearly all actives have a fitted effect of over 55% in size
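qHTS (up to 57 uM final) was run with 24 h compound exposure of reporter cells at 37 °C. Each well was multiplexed: SteadyGlo luminescence measured ATXN2-luciferase expression after a fluorogenic Gly-Phe-AFC viability readout (25 uM final).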
HepG2 tox: HepG2 cytotoxicity, counter-screen for TGF-b inhibitors; HepG2 CAGA-GFP viability, ATP luminescence, 18 h; 410,000 compounds, 0.76% hits; Potency, µM (series often up to 46.1 µM), most hits filed as cytotoxic; AID 588856
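CellTiter-Glo luminescence gave cytotoxicity after 18 hours at 37 degrees C. The cells were HepG2 CAGA-GFP in 1% FBS DMEM, stimulated with 500 pg/mL TGF-beta after compound addition. %Activity was normalised to no-cell wells (complete cell-killing) and DMSO (no toxicity), and curves were fitted and classified.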
Each line names hits and unclear results; the compound was inactive in the other large screens. Calls come from the whole dose curve; as a rule, active = well fitted curve in the direction sought with a large enough effect; inconclusive = small, poorly fitted or top-dose-only effect, or another doubt; inactive = no such curve, though single readings can be large; an effect the other way counts as inactive or inconclusive.

COc1cc(C=C(c2nc3ccccc3s2)c2nc3ccccc3s2)cc(OC)c1O	TGFb inhibitor inconclusive, DT40 TDP1 CPT 23.1µM, DT40 TDP1 no CPT inconclusive
CCc1ccc(CN(Cc2ccco2)C(=O)COc2ccc(Cl)cc2C)cc1	DT40 TDP1 CPT inconclusive, DT40 TDP1 no CPT inconclusive (no result: ATXN viability, ATXN2 expr inh)
CCOC(=O)C1(CCc2ccccc2)CCN(Cc2nccn2CC)CC1	TGFb inhibitor inconclusive, DT40 TDP1 CPT inconclusive, DT40 TDP1 no CPT 18.4µM
O=C(COc1ccc(/C=N/NC(=O)c2cc3ccccc3o2)cc1Cl)Nc1ccccc1	TGFb inhibitor 2µM, ATXN viability 8.9µM, DT40 TDP1 CPT 5.2µM, DT40 TDP1 no CPT 6.5µM, ATXN2 expr inh 10µM
C[C@@H]1CN([C@@H](C)CO)S(=O)(=O)c2ccc(Br)cc2O[C@H]1CN(C)C(=O)c1ccc2c(c1)OCO2	ATXN viability inconclusive, DT40 TDP1 CPT 23µM, DT40 TDP1 no CPT 23µM
COc1ccc(CNS(=O)(=O)c2ccc(N3CCCC3)cc2Br)cc1	DT40 TDP1 CPT inconclusive, DT40 TDP1 no CPT inconclusive
C[N+](C)(CCOc1ccccc1)Cc1cccs1	none (no result: TGFb inhibitor, HepG2 tox)
CC1CCN(c2c(NCC3CCC(C(=O)NCCC4=CCCCC4)CC3)c(=O)c2=O)CC1 (centres undefined)	ATXN viability inconclusive, DT40 TDP1 CPT 18µM, DT40 TDP1 no CPT inconclusive
Cc1ccc(NCC(=O)N/N=C/c2ccc(-c3cccc(C(F)(F)F)c3)o2)cc1	ATXN viability inconclusive, DT40 TDP1 CPT inconclusive, DT40 TDP1 no CPT inconclusive, ATXN2 expr inh inconclusive
CC1(C(=O)Nc2cnc3ccccc3c2)CCN1Cc1cc2ccccc2o1 (centres undefined)	ATXN viability inconclusive, DT40 TDP1 CPT 13µM, DT40 TDP1 no CPT 14.6µM
Cc1ccccc1CNC(=O)c1cc(COc2ccc(F)cc2F)on1	DT40 TDP1 CPT inconclusive (no result: ATXN2 expr inh)
Nc1nnc(SCc2nc3scc(-c4ccccc4)c3c(=O)[nH]2)s1	DT40 TDP1 CPT 23µM, DT40 TDP1 no CPT 18µM (no result: ATXN2 expr inh)
O=C(CSc1nnnn1-c1ccccc1)Nc1ncc2c(n1)CC(c1ccccc1)CC2=O (centres undefined)	ATXN viability inconclusive, DT40 TDP1 CPT 15.8µM, DT40 TDP1 no CPT inconclusive, ATXN2 expr inh inconclusive
COc1cccc(/C=N/NC(=O)c2cccc(N3CCCC3=O)c2)c1	none
CC(C)(C)N1C(=O)c2ccccc2NC(=O)C1C(=O)NCCOc1ccccc1 (centres undefined)	DT40 TDP1 no CPT inconclusive (no result: TGFb inhibitor, ATXN viability, ATXN2 expr inh, HepG2 tox)
CC(=O)OCC(=O)[C@]1(O)C(OC(C)=O)CC2C3CCC4=CC(=O)C=C[C@@]4(C)[C@]3(F)C(O)C[C@]21C (some centres undefined)	none (no result: TGFb inhibitor, ATXN viability, ATXN2 expr inh, HepG2 tox)
COc1cc2c(=O)n(Cc3ccccc3Cl)c(=O)n(CC(=O)Nc3ccc(C)c(C)c3)c2cc1OC	DT40 TDP1 CPT 1.84µM, DT40 TDP1 no CPT 7.31µM
Cc1cnc(C)c(Nc2nc(C(N)Cc3ccc(F)cc3)cs2)n1 (centres undefined)	TGFb inhibitor inconclusive, ATXN viability inconclusive, DT40 TDP1 CPT 25.9µM, DT40 TDP1 no CPT inconclusive, ATXN2 expr inh inconclusive
COc1ccc(CC(=O)Nc2ccc3nc(Nc4ccc(OC)cc4)cc(C)c3c2)cc1	TGFb inhibitor inconclusive, DT40 TDP1 CPT inconclusive, DT40 TDP1 no CPT 23µM
O=C(COC(=O)/C=C/c1cccc(C(F)(F)F)c1)Nc1cccc(S(=O)(=O)NC2=NCCC2)c1	none (no result: ATXN2 expr inh)
CCOC(=O)Cn1c(C)cc(COC)c(C#N)c1=O	DT40 TDP1 no CPT 5.17µM (no result: ATXN2 expr inh)
COC(=O)C1=C(C)N(CC2CC2)C(=NCc2cccc(C(F)(F)F)c2)N[C@H]1c1ccccc1	ATXN viability inconclusive, DT40 TDP1 CPT 10µM, DT40 TDP1 no CPT 12µM, ATXN2 expr inh inconclusive
COc1ccc(NC(=O)CCNS(=O)(=O)c2ccccc2F)cc1S(N)(=O)=O	none
O=C(C[n+]1cccc(CNC(=O)c2ccc(OC(F)F)cc2)c1)c1ccccc1	none
CCC(=O)N1CCc2cc(Br)cc(S(=O)(=O)CCC(=O)NCCc3ccccc3)c21	ATXN viability inconclusive, DT40 TDP1 no CPT inconclusive
Cc1ccc(S(=O)(=O)N(CC(=O)Nc2cccnc2)c2cccc(Br)c2)cc1	DT40 TDP1 CPT inconclusive, DT40 TDP1 no CPT 16µM
Cc1ccc(OCC(=O)c2ccc(Cl)s2)c([N+](=O)[O-])n1	DT40 TDP1 CPT 3.7µM, DT40 TDP1 no CPT 13µM
COc1cc(C2CC(=O)Oc3cc(C)c(Br)c(C)c32)cc(OC)c1OC (centres undefined)	TGFb inhibitor inconclusive, DT40 TDP1 CPT 20.6µM, DT40 TDP1 no CPT inconclusive
FC(F)(F)c1cccc(NC(=S)NCC(c2cccnc2)N2CCOCC2)c1 (centres undefined)	DT40 TDP1 CPT inconclusive, DT40 TDP1 no CPT inconclusive
Cn1nccc1C(=O)N1CCc2c([nH]c3ccccc23)C1c1ccc(F)cc1 (centres undefined)	none
CC1CCN(S(=O)(=O)c2ccc3[nH]c(=O)[nH]c3c2)CC1	none
CC(SC1=NCCN1S(=O)(=O)c1ccccc1)c1ccccc1 (centres undefined)	none
NC(=O)c1nc(-c2ccc(F)c(F)c2)nc2c1[nH]c(=O)n2-c1cccc(Cl)c1	DT40 TDP1 CPT inconclusive (no result: TGFb inhibitor, ATXN viability, ATXN2 expr inh)
CCOC(=O)N1CCN(C(=O)c2oc3ccc(S(=O)(=O)N4CC(C)CC(C)C4)cc3c2C)CC1 (centres undefined)	TGFb inhibitor inconclusive, DT40 TDP1 CPT inconclusive, DT40 TDP1 no CPT inconclusive
CC(=O)N1CC2(CC(c3ccccc3F)=NO2)CN1c1ccc(Cl)cc1 (centres undefined)	DT40 TDP1 CPT inconclusive, DT40 TDP1 no CPT inconclusive
O=C(CSc1ccc(-c2cccs2)nn1)Nc1ccccc1C(F)(F)F	DT40 TDP1 CPT inconclusive, DT40 TDP1 no CPT inconclusive (no result: ATXN viability, ATXN2 expr inh)
COc1ccccc1-c1nnc(C2CCN(S(=O)(=O)c3ccc([N+](=O)[O-])cc3)CC2)o1	DT40 TDP1 CPT inconclusive, DT40 TDP1 no CPT inconclusive
COc1ccc(C(=O)Nc2ncc3c(n2)CC(C)CC3=O)cc1 (centres undefined)	none
Cc1nc2c(sc3nc4c(cc32)COC(C)(C)C4)c(=O)n1CC(=O)NCc1ccco1	DT40 TDP1 CPT 3.26µM, DT40 TDP1 no CPT 4.11µM
Cc1ccc(OCC(=O)c2cc(C)n(-c3cc(C)on3)c2C)c([N+](=O)[O-])n1	TGFb inhibitor inconclusive, DT40 TDP1 CPT 10µM, DT40 TDP1 no CPT inconclusive
COC(=O)c1ccc(CNS(=O)(=O)c2ccc3ccccc3c2)cc1	none
COc1ccccc1C1CCCN1Cc1nc(-c2cc3c(cc2Cl)OCO3)oc1C (centres undefined)	ATXN viability inconclusive, DT40 TDP1 CPT inconclusive, DT40 TDP1 no CPT inconclusive
O=C(O)C(=O)Nc1nc(-c2ccc3c(c2)OCCO3)cs1	none (no result: ATXN2 expr inh)
COc1ccccc1-c1nnc(C2CCN(S(=O)(=O)c3cccc([N+](=O)[O-])c3)CC2)o1	DT40 TDP1 CPT inconclusive, DT40 TDP1 no CPT 20.6µM (no result: ATXN2 expr inh)
